Test results from ChEMBL document CHEMBL1157539, “Thousands of chemical starting points for antimalarial lead identification” (Nature, 2010).

Legend:
Format in all cases: functional
Plasmodium falciparum [1] = assay: GSK_TCMDC: Inhibition of Plasmodium falciparum 3D7 in whole red blood cells, using parasite LDH activity as an index of growth. Test compounds present at 2uM
Plasmodium falciparum [2] = assay: GSK_TCMDC: Inhibition of Plasmodium falciparum Dd2 in whole red blood cells, using parasite LDH activity as an index of growth. Test compounds present at 2uM
HepG2 = assay: GSK_TCMDC: Percent inhibition of human HepG2 cell line. Test compounds present at 10uM.

SMILES	Inhibition (Plasmodium falciparum [1]) [%]	Inhibition (Plasmodium falciparum [2]) [%]	Inhibition (HepG2) [%]
Cc1cc(NC(=O)Nc2ccc3nc(C)oc3c2)c2cc(Cl)ccc2n1	100	57	0
Cc1cccc(CNc2nc(C)cc(N[C@@H](Cc3ccccc3)C(=O)NC3CCCC3)n2)c1.O=C(O)C(F)(F)F	100	97	51
CCn1cc(C(=O)O)c(=O)c2cc(F)c(N3CCN(S(=O)(=O)c4ccc(N)cc4)CC3)cc21	90	79	0
O=C(/C=C/c1ccccc1O)N1CCC(CCN2CCC(c3c[nH]c4ccccc34)CC2)CC1	100	15	46
Cc1ccc2[nH]c(-c3cc(-c4ccc(CO)cc4)cnc3N)nc2c1.O=C(O)C(F)(F)F	95	6	52
COc1cc(C)c(C(O)CNC(C)CCc2ccccc2)cc1C.Cl (stereo not given)	98	98	1
O=C(N[C@H]1CCN(Cc2ccc(OCCCN3CCCCC3)cc2)C1)c1ccc(Cl)c(Cl)c1	100	36	27
O=C(NC1CCN(c2ccnc3cc(Cl)ccc23)C1)c1ccc(F)cc1.O=C(O)C(F)(F)F (stereo not given)	94	97	26
CC1CCN(c2nc(C(=O)Nc3cccc4c3CCCC4)c(C(C)C)s2)CC1.O=C(O)C(F)(F)F	96	49	14
CCCCC(O)c1cc(O)c2c(c1)OC(C)(C)CC2C1=CCN(Cc2ccc3ccccc3c2)CC1 (stereo not given)	100	97	7
